Assay results as given in the supplement of paper PMC10849652.
Of roughly 7,900 targets only a part is listed; those with a hit were picked by preference. About 0.6% of all pairs of compound and target were hits. Values without a mark were called inactive.

Tests used:
Experiment in all cases: log2 fold change, soluble protein after heating vs DMSO (PISA); higher = thermal stabilisation; K562 cells, 10 uM, 30 min; active = over 0.2 and 3.5 SD of the protein, either way, in both replicates (recomputed)
[1] = compound: CC1=C(C=C(C=C1)NC(=O)C2=CC(=CC=C2)C(C)(C)C#N)NC3=CC4=C(C=C3)N=CN(C4=O)C
Outline: (§1)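 Soluble protein was defined as the supernatant after 21,000xg for 90 min. It came from K562 cells at 2×10^6 cells/mL given 10 μM compound for 30 min, heated in aliquots for 3 min across 48°C-58°C, pooled, and extracted in PBS with 0.5% NP-40 at 4°C, and was quantified by TMTpro 16plex LC-MS/MS with equalised channel sums. Thermal stability against control samples, from duplicates, is reported as log2 fold change.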

[2] = compound: CC1=C(C=C(C=C1)NC(=O)C2=CC(=CC=C2)N(C)C)NC(=O)C3=CC=C(C=C3)O
Outline: as §1

[3] = compound: CC1=CC=C(C=C1)SC2=C3C=C(SC3=CN=C2)C(=O)N
Outline: as §1

[4] = compound: CC1=NC(=CC=C1)C2=C(N=C(N2)C(C)(C)C)C3=CC4=NC=CN=C4C=C3
Outline: as §1

Nexturastat A = compound: CCCCN(Cc1ccc(C(=O)NO)cc1)C(=O)Nc1ccccc1 [Nexturastat A]
Outline: as §1

vemurafenib = compound: CCCS(=O)(=O)Nc1ccc(F)c(C(=O)c2c[nH]c3ncc(-c4ccc(Cl)cc4)cc23)c1F [vemurafenib]
Outline: as §1

[5] = compound: CCCS(=O)(=O)Nc1ccc(F)c(C(=O)c2c[nH]c3ncc(Cl)cc23)c1F
Outline: as §1

[6] = compound: CCCc1cc(C)[nH]c(=O)c1CNC(=O)c1cc(-c2ccnc(N3CCN(C)CC3)c2)cc2c1cnn2C(C)C
Outline: as §1

givinostat = compound: CCN(CC)Cc1ccc2cc(COC(=O)Nc3ccc(C(=O)NO)cc3)ccc2c1 [givinostat]
Outline: as §1

barasertib = compound: CCN(CCCOc1ccc2c(Nc3cc(CC(=O)Nc4cccc(F)c4)[nH]n3)ncnc2c1)CCOP(=O)(O)O [barasertib]
Outline: as §1

[7] = compound: CC[C@@H]1C(=O)N(C)c2cnc(Nc3ccc(C(=O)NC4CCN(C)CC4)cc3OC)nc2N1C1CCCC1
Outline: as §1

volasertib = compound: CC[C@@H]1C(=O)N(C)c2cnc(Nc3ccc(C(=O)N[C@H]4CC[C@H](N5CCN(CC6CC6)CC5)CC4)cc3OC)nc2N1C(C)C [volasertib]
Outline: as §1

[8] = compound: CC[C@H](C)N1C=C(C2=C(C=C(C=C21)C3=CN=C(C=C3)N4CCNCC4)C(=O)NCC5=C(C=C(NC5=O)C)C)C
Outline: as §1

epoxomicin = compound: CC[C@H](C)[C@@H](C(=O)N[C@@H]([C@@H](C)O)C(=O)N[C@@H](CC(C)C)C(=O)[C@]1(CO1)C)NC(=O)[C@H]([C@@H](C)CC)N(C)C(=O)C [epoxomicin]
Outline: as §1

[9] = compound: CCn1c(C(=O)N(C2CC2)C2CC2)cc2c3c(ncn3C)c(Nc3cc(C)n(C)n3)nc21
Outline: as §1

[10] = compound: CCn1cc(-c2ccnc3[nH]c(-c4cccc(CN(C)C)c4)cc23)c(-c2ccc(NC(=O)N(C)C)cc2)n1
Outline: as §1

[11] = compound: CN(C)CC(=O)Nc1ccc2[nH]c(=O)c3ccccc3c2c1
Outline: as §1

rosiglitazone = compound: CN(CCOC1=CC=C(C=C1)C[C@H]2C(=O)NC(=O)S2)C3=CC=CC=N3 (racemic) [rosiglitazone]
Outline: as §1

[12] = compound: CN1C2=C(C3=C1C(=O)N(N=C3)CC4=CC(=CC=C4)N)SC(=C2)S(=O)C
Outline: as §1

[13] = compound: CN1CCC(CNc2ccc3ncc(-c4cccc(OC(F)(F)F)c4)n3n2)CC1
Outline: as §1

UniProt O43617, sequence (O43617 whole entry, looked up): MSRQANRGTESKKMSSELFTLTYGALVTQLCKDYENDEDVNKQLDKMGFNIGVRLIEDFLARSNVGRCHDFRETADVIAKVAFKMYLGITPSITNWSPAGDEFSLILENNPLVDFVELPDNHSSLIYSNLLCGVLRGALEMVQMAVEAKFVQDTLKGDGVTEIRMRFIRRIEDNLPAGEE
UniProt Q14139, sequence (Q14139 whole entry, looked up): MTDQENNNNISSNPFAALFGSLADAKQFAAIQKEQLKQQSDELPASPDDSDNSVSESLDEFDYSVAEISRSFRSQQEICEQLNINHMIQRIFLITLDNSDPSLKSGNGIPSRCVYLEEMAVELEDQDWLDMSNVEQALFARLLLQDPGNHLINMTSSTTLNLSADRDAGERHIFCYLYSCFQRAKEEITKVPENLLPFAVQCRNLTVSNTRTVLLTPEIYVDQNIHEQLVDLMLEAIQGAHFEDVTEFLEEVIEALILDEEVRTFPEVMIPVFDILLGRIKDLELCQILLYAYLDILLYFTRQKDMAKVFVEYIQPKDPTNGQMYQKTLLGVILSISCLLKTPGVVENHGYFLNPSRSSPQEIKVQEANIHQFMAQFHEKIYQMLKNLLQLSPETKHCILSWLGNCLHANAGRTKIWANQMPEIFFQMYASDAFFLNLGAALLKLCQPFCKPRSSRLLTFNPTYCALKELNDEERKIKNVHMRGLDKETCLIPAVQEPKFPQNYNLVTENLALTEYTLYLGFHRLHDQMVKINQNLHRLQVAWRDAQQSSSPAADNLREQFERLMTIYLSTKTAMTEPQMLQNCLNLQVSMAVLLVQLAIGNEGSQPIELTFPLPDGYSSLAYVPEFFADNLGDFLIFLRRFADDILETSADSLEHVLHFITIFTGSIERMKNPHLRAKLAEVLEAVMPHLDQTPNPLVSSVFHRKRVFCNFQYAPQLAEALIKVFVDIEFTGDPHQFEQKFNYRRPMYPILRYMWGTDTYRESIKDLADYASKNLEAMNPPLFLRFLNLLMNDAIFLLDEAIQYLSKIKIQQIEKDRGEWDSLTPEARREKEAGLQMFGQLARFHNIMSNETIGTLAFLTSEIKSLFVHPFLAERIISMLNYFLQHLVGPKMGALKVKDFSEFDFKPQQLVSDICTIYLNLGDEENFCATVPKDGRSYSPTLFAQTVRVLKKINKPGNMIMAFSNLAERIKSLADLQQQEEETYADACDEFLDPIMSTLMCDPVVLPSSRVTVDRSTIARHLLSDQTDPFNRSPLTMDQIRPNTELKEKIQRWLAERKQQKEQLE
UniProt Q8IY95, sequence (Q8IY95 whole entry, looked up): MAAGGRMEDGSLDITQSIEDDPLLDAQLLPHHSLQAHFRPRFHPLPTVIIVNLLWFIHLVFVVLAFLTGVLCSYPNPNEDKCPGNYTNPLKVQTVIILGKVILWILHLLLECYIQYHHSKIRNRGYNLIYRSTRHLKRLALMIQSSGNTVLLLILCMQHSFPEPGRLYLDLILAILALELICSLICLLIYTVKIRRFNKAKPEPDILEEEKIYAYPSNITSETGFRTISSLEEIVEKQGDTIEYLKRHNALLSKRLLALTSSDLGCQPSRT
UniProt O14980, sequence (O14980 whole entry, looked up): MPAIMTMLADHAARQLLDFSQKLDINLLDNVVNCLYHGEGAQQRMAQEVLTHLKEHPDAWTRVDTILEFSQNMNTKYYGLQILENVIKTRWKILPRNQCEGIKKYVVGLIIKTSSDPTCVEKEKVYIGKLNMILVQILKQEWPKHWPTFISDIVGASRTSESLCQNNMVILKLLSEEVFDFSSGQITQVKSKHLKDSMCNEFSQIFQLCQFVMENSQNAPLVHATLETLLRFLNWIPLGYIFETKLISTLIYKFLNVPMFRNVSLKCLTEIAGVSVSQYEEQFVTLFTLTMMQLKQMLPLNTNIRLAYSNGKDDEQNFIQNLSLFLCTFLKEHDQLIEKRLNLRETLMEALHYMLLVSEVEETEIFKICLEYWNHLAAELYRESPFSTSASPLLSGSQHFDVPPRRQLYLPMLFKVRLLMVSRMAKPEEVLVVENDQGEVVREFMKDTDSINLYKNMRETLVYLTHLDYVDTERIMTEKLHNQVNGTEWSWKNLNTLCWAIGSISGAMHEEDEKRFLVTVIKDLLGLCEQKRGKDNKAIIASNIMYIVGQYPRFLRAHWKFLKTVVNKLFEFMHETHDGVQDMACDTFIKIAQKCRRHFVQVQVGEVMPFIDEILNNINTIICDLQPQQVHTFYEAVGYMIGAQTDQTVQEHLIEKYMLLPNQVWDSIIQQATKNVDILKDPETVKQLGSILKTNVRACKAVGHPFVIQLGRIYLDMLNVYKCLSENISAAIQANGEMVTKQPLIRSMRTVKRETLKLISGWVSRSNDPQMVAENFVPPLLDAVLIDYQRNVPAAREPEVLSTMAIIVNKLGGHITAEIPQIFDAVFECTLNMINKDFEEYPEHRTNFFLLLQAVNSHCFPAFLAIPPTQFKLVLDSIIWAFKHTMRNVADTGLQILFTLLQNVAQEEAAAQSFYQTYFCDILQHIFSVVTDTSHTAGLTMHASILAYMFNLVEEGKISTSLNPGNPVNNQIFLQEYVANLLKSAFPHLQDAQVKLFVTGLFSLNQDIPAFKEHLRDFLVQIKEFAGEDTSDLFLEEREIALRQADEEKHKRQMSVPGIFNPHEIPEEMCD
UniProt Q7Z7E8, sequence (Q7Z7E8 whole entry, looked up): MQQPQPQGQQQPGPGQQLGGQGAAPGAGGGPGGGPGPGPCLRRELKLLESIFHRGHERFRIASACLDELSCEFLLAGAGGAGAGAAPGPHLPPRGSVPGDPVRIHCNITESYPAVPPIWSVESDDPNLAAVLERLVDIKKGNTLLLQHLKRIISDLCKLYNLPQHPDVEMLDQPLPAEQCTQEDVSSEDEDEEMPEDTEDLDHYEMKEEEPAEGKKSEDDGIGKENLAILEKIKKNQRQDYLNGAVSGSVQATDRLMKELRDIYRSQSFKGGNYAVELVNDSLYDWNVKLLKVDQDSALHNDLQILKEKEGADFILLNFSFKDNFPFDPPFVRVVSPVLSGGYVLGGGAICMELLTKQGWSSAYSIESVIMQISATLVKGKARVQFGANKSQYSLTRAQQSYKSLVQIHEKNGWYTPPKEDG
UniProt Q9H6R7, sequence (Q9H6R7 whole entry, looked up): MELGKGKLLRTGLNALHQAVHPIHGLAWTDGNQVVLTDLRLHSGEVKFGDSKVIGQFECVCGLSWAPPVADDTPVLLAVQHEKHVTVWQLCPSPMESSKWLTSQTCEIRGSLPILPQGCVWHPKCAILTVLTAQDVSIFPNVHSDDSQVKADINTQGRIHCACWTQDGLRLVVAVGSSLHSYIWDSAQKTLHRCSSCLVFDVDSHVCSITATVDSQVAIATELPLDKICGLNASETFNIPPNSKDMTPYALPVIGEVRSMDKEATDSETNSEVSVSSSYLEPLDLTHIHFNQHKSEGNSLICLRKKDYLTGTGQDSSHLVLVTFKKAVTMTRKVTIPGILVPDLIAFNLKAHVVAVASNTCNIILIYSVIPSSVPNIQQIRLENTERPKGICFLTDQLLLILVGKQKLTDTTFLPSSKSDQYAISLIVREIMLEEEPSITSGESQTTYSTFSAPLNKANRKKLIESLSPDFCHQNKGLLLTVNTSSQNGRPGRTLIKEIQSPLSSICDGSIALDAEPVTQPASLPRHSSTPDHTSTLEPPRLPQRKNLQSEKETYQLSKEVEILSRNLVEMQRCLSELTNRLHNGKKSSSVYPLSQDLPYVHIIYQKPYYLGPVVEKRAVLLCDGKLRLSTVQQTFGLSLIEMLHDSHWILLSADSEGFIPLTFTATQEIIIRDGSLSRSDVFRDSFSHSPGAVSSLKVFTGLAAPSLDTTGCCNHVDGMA
UniProt O75554, sequence (O75554 whole entry, looked up): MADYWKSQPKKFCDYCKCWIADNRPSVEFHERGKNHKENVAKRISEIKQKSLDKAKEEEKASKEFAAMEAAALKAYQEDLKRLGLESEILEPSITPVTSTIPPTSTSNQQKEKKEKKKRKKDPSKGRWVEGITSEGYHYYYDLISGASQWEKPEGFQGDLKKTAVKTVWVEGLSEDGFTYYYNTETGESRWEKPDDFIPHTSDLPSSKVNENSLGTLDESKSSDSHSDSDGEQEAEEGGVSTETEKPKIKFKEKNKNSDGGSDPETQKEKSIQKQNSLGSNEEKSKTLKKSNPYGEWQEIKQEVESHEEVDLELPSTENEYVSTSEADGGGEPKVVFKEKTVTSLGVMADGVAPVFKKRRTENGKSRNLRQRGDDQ
UniProt Q15642, sequence (Q15642 whole entry, looked up): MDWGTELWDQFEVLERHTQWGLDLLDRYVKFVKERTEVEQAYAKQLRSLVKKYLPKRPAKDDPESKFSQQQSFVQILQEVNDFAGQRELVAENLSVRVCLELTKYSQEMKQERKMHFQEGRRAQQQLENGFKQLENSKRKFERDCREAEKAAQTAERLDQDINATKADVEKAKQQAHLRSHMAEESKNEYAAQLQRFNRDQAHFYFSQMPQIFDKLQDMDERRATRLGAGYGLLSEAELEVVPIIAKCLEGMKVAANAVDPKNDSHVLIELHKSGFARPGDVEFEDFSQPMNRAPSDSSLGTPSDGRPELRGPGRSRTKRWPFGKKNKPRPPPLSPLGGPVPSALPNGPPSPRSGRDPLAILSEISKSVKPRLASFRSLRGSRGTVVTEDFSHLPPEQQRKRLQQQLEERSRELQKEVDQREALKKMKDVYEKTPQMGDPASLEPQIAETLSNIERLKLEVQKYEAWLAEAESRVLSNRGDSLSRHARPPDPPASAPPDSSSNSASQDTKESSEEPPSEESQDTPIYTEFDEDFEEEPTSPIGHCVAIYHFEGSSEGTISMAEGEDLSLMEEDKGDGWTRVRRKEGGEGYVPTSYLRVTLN

Row | Target | log2 fold change [1] | log2 fold change [2] | log2 fold change [3] | log2 fold change [4] | log2 fold change (Nexturastat A) | log2 fold change (vemurafenib) | log2 fold change [5] | log2 fold change [6] | log2 fold change (givinostat) | log2 fold change (barasertib) | log2 fold change [7] | log2 fold change (volasertib) | log2 fold change [8] | log2 fold change (epoxomicin) | log2 fold change [9] | log2 fold change [10] | log2 fold change [11] | log2 fold change (rosiglitazone) | log2 fold change [12] | log2 fold change [13]
1 | UBE4A isoform 2 (UniProt Q14139) | -0.064 | -0.058 | -0.029 | 0.01 | 0.061 | 0.048 | 0.097 | 0.021 | 0.073 | 0.065 | -0.126 | -0.584 (active) | 0.123 | 0.087 | -0.114 | -0.055 | 0.053 | 0.05 | 0.159 | -0.436 (active)
2 | TRIP10 isoform 2 (UniProt Q15642) | -0.068 | -0.04 | 0.019 | 0.046 | 0.12 | 0.026 | 0.177 | 0.004 | 0.01 | 0.011 | -0.033 | -0.276 | -0.018 | -0.285 | -0.073 | -0.101 | -0.18 | -0.012 | 0.045 | -0.075
3 | XPO1 (UniProt O14980) | 0.072 | -0.063 | 0.025 | 0.081 | -0.061 | 0.086 | 0.101 | -0.011 | 0.024 | 0.039 | -0.175 | -0.546 (active) | 0.085 | 0.023 | -0.049 | -0.13 | 0.058 | 0.077 | -0.033 | -0.343 (active)
4 | TMEM192 (UniProt Q8IY95) | 0.013 | -0.032 | 0.026 | -0.028 | 0.004 | -0.006 | -0.026 | -0.014 | -0.038 | -0.005 | -0.139 | -0.061 | -0.025 | -0.04 | 0.074 | 0.046 | -0.024 | 0.008 | 0.025 | -0.408 (active)
5 | WBP4 (UniProt O75554) | 0.105 | 0.044 | 0.057 | -0.036 | -0.047 | 0.022 | 0.011 | 0 | -0.043 | -0.022 | -0.004 | -0.045 | 0.003 | 0.069 | 0.025 | -0.089 | -0.036 | -0.038 | -0.058 | 0.218
6 | WDCP (UniProt Q9H6R7) | 0.003 | 0.013 | -0.103 | -0.023 | 0.061 | -0.087 | 0.025 | -0.004 | 0.116 | -0.06 | -0.196 | -0.477 (active) | 0.102 | 0.127 | -0.062 | 0.071 | 0.057 | 0.047 | 0.124 | -0.019
7 | TRAPPC3 (UniProt O43617) | 0 | 0.023 | 0.061 | 0.042 | -0.218 (active) | 0.023 | 0.01 | -0.006 | -0.051 | 0.025 | -0.019 | -0.118 | -0.02 | -0.029 | 0.047 | 0.04 | -0.016 | -0.022 | -0.051 | -0.059
8 | UBE2Q1 (UniProt Q7Z7E8) | 0.093 | -0.041 | -0.003 | -0.037 | 0.008 | 0.011 | 0.114 | -0.031 | 0.022 | 0.068 | -0.087 | -0.295 (active) | 0.015 | -0.042 | -0.075 | -0.048 | 0.027 | 0.061 | -0.007 | -0.212
